Laboratory results: PMC7862700, “An all-to-all approach to the identification of sequence-specific readers for epigenetic DNA modifications on cytosine”

Legend:
Experiment in all cases: DAPPL (digital affinity profiling via proximity ligation, sequencing); 10 mM Tris-HCl pH 7.5, 50 mM NaCl, 1 mM DTT, 4% glycerol, room temperature, 30 min; GST-TFs on glutathione beads, 16-mer random dsDNA library, 0.1% formaldehyde crosslink after washing; high values mean tight binding
[1] = molecular target: T1, FLI1 (Homo sapiens, UniProt Q01543 1-452); settings: protein: recombinant; tags: N-terminal GST; dsDNA, one strand shown
T1 sequence: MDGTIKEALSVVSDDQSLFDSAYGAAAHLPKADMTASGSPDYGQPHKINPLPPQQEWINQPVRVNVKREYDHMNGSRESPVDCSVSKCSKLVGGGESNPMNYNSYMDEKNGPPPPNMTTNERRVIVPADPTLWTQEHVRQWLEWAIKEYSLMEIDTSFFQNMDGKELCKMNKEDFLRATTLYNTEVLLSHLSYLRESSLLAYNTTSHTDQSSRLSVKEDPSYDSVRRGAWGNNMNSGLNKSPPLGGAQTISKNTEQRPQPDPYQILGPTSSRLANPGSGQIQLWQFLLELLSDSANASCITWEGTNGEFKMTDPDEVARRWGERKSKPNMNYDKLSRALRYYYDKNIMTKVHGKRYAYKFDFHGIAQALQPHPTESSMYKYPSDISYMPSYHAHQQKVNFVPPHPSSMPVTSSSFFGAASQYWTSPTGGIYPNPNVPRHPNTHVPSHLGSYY
How it was run: (§1)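 Human transcription factors were made in yeast as GST fusions, captured on glutathione beads and barcoded with DNA. With a tag-only sample included, the pool was incubated with 200 nmole of a random double-stranded 16-mer DNA library in Tris/NaCl/DTT/glycerol buffer at room temperature for 30 min, then crosslinked with 0.1% formaldehyde after washing, ligated by proximity, amplified and sequenced. For binding signal, each hexamer's read frequency for a factor is divided by its frequency for the tag-only sample.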

[2] = molecular target: T2, ELK1 (Homo sapiens, UniProt P19419 1-428); settings: protein: recombinant; tags: N-terminal GST; dsDNA, one strand shown
T2 sequence: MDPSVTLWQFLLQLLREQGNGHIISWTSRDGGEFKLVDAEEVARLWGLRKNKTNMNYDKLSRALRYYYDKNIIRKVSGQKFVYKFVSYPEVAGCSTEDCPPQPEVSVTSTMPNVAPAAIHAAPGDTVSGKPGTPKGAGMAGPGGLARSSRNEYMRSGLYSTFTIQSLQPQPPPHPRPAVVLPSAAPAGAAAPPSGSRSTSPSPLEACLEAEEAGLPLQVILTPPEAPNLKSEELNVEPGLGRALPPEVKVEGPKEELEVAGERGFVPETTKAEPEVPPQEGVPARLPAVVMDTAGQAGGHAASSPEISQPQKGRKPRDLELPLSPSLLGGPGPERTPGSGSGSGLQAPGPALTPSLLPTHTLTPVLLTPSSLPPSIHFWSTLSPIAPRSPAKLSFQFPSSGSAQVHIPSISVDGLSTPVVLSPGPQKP
How it was run: as §1

[3] = molecular target: T3, GABPA (Homo sapiens, UniProt Q06546 1-454); settings: protein: recombinant; tags: N-terminal GST; dsDNA, one strand shown
T3 sequence: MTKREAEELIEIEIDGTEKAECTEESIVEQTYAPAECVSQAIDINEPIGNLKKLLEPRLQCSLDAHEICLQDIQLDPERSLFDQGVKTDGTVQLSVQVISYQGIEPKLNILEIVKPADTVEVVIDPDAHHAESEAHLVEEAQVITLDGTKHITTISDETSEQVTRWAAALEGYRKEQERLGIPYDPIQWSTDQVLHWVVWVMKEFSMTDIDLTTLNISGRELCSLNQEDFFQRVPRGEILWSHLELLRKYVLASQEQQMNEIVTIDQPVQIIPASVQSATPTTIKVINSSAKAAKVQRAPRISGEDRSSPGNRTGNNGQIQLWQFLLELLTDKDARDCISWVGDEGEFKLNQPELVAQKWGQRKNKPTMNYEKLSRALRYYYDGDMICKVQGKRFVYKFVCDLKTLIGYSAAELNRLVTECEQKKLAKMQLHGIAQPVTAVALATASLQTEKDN
How it was run: as §1

[4] = molecular target: T4, ERG (Homo sapiens, UniProt P11308 1-479); settings: protein: recombinant; tags: N-terminal GST; dsDNA, one strand shown
T4 sequence: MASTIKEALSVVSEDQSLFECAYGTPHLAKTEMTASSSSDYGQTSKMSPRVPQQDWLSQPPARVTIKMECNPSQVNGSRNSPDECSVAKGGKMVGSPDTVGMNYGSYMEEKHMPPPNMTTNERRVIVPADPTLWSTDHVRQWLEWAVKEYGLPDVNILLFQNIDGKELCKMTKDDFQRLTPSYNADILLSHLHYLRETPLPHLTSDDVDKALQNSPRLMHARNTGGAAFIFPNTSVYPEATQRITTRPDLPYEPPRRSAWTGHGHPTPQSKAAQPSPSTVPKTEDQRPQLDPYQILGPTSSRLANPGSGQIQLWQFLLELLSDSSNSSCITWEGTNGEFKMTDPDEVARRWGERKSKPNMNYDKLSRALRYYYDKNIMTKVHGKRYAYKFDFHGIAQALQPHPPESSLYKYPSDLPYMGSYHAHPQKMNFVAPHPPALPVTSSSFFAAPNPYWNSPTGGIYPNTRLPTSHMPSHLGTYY
How it was run: as §1

[5] = molecular target: ELF1 (Homo sapiens, UniProt P32519 1-619); settings: protein: recombinant; tags: N-terminal GST; dsDNA, one strand shown
Sequence of ELF1 (P32519 whole entry): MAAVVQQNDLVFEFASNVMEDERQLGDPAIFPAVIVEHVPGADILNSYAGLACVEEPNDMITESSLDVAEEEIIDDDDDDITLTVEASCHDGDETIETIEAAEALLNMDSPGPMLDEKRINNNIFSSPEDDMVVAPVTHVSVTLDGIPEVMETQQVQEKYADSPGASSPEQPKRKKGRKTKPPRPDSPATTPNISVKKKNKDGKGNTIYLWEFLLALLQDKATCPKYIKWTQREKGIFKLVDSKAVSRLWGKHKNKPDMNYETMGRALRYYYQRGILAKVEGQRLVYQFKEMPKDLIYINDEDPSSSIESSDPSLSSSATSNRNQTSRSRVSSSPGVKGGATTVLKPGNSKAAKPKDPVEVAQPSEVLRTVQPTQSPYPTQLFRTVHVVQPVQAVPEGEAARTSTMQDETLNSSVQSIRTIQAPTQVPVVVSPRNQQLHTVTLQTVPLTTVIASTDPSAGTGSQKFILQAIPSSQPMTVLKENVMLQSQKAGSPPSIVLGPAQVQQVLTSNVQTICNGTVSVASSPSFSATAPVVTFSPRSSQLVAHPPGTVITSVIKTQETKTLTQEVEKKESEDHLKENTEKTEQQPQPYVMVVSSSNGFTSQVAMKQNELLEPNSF
How it was run: as §1

[6] = molecular target: T5, EHF (Homo sapiens, UniProt Q9NZC4 1-300); settings: protein: recombinant; tags: N-terminal GST; dsDNA, one strand shown
T5 sequence: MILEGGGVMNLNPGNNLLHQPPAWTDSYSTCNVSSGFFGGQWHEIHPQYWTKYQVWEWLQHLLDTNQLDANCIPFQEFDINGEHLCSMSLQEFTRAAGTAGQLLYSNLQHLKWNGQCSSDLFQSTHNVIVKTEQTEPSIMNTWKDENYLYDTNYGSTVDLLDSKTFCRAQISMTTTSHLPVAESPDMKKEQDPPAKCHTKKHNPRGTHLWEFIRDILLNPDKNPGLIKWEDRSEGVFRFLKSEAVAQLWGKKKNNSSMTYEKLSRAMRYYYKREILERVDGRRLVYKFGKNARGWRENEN
How it was run: as §1

[7] = molecular target: SPI1 (Homo sapiens, UniProt P17947 1-270); settings: protein: recombinant; tags: N-terminal GST; dsDNA, one strand shown
How it was run: as §1

[8] = molecular target: SPIB (Homo sapiens, UniProt Q01892 1-262); settings: protein: recombinant; tags: N-terminal GST; dsDNA, one strand shown
Sequence of SPIB (Q01892 whole entry): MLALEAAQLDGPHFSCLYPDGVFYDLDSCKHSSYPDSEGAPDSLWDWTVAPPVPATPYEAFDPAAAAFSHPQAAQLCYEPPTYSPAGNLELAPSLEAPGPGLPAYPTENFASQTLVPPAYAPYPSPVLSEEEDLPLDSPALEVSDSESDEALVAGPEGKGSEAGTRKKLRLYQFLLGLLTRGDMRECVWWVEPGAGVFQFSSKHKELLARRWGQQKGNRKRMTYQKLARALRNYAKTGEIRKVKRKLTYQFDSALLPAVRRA
How it was run: as §1

[9] = molecular target: T6, ELK3 (Homo sapiens, UniProt P41970 1-407); settings: protein: recombinant; tags: N-terminal GST; dsDNA, one strand shown
T6 sequence: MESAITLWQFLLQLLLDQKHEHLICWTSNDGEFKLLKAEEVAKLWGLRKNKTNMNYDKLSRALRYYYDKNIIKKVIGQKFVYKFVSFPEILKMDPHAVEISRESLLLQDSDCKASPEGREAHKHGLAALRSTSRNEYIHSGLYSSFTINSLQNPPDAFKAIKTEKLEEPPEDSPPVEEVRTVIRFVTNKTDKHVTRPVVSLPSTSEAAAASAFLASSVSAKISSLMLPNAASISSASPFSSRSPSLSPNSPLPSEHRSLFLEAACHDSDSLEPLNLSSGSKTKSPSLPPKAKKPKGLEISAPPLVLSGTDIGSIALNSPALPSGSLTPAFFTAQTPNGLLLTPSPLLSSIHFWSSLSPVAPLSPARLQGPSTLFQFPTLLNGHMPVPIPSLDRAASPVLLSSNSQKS
How it was run: as §1

[10] = molecular target: T7, FEV (Homo sapiens, UniProt Q99581 1-238); settings: protein: recombinant; tags: N-terminal GST; dsDNA, one strand shown
T7 sequence: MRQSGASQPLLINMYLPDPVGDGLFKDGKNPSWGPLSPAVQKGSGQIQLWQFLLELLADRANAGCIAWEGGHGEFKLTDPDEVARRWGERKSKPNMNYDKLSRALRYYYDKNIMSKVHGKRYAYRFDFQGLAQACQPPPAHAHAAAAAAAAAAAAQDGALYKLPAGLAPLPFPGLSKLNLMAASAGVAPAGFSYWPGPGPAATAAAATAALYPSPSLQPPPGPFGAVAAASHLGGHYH
How it was run: as §1

[11] = molecular target: ETV5 (Homo sapiens, UniProt P41161 1-510); settings: protein: recombinant; tags: N-terminal GST; dsDNA, one strand shown
Sequence of ETV5 (P41161 whole entry): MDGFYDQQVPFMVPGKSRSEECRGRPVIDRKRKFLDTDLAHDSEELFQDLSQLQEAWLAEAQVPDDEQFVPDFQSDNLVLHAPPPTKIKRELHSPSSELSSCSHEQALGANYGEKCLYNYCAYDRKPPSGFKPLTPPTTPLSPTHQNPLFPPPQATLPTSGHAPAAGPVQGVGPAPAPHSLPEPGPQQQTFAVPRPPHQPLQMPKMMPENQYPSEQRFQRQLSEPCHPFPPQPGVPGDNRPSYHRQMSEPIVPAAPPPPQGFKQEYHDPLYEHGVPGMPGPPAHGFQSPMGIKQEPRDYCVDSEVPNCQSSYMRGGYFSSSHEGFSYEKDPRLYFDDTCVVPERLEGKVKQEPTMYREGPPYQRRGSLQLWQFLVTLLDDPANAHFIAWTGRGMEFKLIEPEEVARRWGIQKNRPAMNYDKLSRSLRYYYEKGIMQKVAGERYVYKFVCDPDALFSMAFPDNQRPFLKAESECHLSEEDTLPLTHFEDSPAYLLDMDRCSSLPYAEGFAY
How it was run: as §1

[12] = molecular target: HSF1 (Homo sapiens, UniProt Q00613 1-529); settings: protein: recombinant; tags: N-terminal GST; chain copies: 3; dsDNA, one strand shown
Sequence of HSF1 (Q00613 whole entry): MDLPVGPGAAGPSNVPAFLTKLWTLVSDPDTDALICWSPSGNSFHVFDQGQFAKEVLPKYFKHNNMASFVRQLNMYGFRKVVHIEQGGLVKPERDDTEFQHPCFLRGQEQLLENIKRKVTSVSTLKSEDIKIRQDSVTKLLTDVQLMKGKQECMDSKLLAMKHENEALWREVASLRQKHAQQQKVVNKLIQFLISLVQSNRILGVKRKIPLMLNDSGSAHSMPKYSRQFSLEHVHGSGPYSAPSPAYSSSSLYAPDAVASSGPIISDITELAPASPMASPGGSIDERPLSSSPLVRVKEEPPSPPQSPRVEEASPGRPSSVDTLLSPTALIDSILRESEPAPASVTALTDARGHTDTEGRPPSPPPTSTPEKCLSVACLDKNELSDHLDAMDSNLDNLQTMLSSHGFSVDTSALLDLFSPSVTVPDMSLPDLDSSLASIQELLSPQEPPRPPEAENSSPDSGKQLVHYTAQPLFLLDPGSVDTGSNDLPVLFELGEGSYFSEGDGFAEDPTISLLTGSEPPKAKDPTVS
How it was run: as §1

[13] = molecular target: T8, SPIC (Homo sapiens, UniProt Q8N5J4 1-248); settings: protein: recombinant; tags: N-terminal GST; dsDNA, one strand shown
T8 sequence: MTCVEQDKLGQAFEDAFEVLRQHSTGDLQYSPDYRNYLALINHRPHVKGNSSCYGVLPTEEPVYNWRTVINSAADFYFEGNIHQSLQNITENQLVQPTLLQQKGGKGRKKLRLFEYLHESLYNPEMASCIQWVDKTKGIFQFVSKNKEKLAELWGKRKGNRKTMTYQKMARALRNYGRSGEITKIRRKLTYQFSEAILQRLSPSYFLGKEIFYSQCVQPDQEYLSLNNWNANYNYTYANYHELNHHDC
How it was run: as §1

[14] = molecular target: ELF4 (Homo sapiens, UniProt Q99607 1-663); settings: protein: recombinant; tags: N-terminal GST; dsDNA, one strand shown
Sequence of ELF4 (Q99607 whole entry): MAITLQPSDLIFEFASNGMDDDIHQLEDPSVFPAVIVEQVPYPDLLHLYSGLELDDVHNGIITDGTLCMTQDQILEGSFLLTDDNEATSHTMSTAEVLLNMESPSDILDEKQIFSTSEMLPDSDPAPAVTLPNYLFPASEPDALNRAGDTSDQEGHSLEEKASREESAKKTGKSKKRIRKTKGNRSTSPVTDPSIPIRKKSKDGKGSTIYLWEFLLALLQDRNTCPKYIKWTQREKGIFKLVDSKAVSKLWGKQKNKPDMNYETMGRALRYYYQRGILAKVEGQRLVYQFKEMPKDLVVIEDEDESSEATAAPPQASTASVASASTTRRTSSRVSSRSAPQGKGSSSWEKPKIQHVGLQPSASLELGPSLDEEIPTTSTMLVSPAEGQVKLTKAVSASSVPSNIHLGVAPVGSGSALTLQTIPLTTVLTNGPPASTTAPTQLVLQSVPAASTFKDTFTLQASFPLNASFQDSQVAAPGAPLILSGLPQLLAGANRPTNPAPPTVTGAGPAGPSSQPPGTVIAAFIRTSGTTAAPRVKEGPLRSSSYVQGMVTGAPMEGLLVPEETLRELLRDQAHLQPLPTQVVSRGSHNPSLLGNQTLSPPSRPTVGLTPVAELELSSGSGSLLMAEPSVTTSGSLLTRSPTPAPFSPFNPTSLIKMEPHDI
How it was run: as §1

[15] = molecular target: T9, ELK4 (Homo sapiens, UniProt P28324-2 1-405); settings: protein: recombinant; tags: N-terminal GST; dsDNA, one strand shown
T9 sequence: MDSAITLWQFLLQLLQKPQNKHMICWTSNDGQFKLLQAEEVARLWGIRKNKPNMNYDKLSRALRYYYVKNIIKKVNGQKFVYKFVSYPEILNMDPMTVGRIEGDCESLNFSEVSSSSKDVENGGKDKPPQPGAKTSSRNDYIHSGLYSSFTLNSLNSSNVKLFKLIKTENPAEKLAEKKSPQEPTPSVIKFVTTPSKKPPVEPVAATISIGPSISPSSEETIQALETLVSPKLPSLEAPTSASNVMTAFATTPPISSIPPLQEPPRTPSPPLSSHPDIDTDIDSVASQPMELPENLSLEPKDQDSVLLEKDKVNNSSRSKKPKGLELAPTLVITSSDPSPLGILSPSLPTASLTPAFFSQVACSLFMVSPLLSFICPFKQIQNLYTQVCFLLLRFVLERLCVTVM
How it was run: as §1

[16] = molecular target: T10, ETV2 (Homo sapiens, UniProt O00321 1-342); settings: protein: recombinant; tags: N-terminal GST; dsDNA, one strand shown
T10 sequence: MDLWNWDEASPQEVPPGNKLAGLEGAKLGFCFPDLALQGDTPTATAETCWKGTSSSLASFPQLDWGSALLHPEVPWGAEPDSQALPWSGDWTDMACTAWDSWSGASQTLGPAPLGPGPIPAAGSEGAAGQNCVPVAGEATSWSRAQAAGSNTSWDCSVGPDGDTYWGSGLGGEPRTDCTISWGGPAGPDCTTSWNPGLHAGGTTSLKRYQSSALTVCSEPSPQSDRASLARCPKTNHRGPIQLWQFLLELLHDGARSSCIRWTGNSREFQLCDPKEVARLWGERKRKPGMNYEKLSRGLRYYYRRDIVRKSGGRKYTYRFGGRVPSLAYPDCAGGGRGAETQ
How it was run: as §1

[17] = molecular target: T11, ELF3 (Homo sapiens, UniProt P78545 1-371); settings: protein: recombinant; tags: N-terminal GST; dsDNA, one strand shown
T11 sequence: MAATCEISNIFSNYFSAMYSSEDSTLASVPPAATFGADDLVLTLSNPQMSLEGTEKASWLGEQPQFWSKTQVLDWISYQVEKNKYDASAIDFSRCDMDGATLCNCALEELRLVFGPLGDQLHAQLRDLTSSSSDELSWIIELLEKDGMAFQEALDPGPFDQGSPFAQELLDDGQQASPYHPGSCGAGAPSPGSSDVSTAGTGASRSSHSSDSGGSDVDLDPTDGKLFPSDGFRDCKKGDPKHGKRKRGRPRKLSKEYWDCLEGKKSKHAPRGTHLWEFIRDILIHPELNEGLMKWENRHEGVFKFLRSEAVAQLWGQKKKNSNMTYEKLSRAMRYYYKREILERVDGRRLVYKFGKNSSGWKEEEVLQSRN
How it was run: as §1

[18] = molecular target: CRX (Homo sapiens, UniProt O43186 1-299); settings: protein: recombinant; tags: N-terminal GST; dsDNA, one strand shown
Sequence of CRX (O43186 whole entry): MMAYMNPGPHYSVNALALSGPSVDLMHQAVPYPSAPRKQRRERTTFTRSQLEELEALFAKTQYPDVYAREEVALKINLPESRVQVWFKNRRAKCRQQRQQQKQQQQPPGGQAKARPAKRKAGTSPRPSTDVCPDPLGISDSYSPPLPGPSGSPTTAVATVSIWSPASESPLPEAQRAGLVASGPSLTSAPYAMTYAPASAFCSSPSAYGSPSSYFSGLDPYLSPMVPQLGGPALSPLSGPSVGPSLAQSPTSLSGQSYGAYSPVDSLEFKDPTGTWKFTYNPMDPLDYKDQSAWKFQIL
How it was run: as §1

[19] = molecular target: ETV1 (Homo sapiens, UniProt P50549 1-477); settings: protein: recombinant; tags: N-terminal GST; dsDNA, one strand shown
Sequence of ETV1 (P50549 whole entry): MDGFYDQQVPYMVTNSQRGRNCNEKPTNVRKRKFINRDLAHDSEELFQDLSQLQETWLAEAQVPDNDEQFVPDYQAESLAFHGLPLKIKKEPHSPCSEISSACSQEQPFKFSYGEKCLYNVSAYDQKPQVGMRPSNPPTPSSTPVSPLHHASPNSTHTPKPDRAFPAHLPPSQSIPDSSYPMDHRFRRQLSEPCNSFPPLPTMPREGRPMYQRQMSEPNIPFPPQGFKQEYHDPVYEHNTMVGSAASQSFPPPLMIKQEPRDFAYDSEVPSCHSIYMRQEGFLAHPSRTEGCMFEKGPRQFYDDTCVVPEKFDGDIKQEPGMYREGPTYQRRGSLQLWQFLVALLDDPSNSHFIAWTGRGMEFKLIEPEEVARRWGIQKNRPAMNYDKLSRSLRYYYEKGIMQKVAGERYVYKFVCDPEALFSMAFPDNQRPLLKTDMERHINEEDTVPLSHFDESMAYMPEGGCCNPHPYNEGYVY
How it was run: as §1

TTGCAA
binding signal [1]: 1.14 fold enrichment (6-mer frequency, TF over GST control) | binding signal [2]: 1.28 fold enrichment (6-mer frequency, TF over GST control) | binding signal [3]: 1.2 fold enrichment (6-mer frequency, TF over GST control) | binding signal [4]: 1.08 fold enrichment (6-mer frequency, TF over GST control) | binding signal [5]: 1.18 fold enrichment (6-mer frequency, TF over GST control) | binding signal [6]: 1.2 fold enrichment (6-mer frequency, TF over GST control) | binding signal [7]: 1.04 fold enrichment (6-mer frequency, TF over GST control) | binding signal [8]: 1.15 fold enrichment (6-mer frequency, TF over GST control) | binding signal [9]: 1.29 fold enrichment (6-mer frequency, TF over GST control) | binding signal [10]: 1.12 fold enrichment (6-mer frequency, TF over GST control) | binding signal [11]: 1.17 fold enrichment (6-mer frequency, TF over GST control) | binding signal [12]: 1.07 fold enrichment (6-mer frequency, TF over GST control) | binding signal [13]: 1.09 fold enrichment (6-mer frequency, TF over GST control) | binding signal [14]: 1.19 fold enrichment (6-mer frequency, TF over GST control) | binding signal [15]: 1.21 fold enrichment (6-mer frequency, TF over GST control) | binding signal [16]: 1.22 fold enrichment (6-mer frequency, TF over GST control) | binding signal [17]: 1.13 fold enrichment (6-mer frequency, TF over GST control) | binding signal [18]: 1.12 fold enrichment (6-mer frequency, TF over GST control) | binding signal [19]: 1.27 fold enrichment (6-mer frequency, TF over GST control)
